Measured values from PMC4336329 (PLoS ONE, 2015).
The whole screen tested about 310,000 compounds, of which about 14,000 (4.5%) showed an effect of 50% or more. Effects have a minus sign here. The entries come from a sample that favours strong results as a whole.

biological target: human ether-à-go-go-related gene (hERG) potassium channel (human, UniProt Q12809); experiment: primary screen, population patch clamp on CHO cells stably expressing hERG; higher = less effect of the substance
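Note: peak tail current of the secondary pulse compared with the same well before compound.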

Sequence of human ether-à-go-go-related gene (hERG) potassium channel (Q12809 whole entry, looked up): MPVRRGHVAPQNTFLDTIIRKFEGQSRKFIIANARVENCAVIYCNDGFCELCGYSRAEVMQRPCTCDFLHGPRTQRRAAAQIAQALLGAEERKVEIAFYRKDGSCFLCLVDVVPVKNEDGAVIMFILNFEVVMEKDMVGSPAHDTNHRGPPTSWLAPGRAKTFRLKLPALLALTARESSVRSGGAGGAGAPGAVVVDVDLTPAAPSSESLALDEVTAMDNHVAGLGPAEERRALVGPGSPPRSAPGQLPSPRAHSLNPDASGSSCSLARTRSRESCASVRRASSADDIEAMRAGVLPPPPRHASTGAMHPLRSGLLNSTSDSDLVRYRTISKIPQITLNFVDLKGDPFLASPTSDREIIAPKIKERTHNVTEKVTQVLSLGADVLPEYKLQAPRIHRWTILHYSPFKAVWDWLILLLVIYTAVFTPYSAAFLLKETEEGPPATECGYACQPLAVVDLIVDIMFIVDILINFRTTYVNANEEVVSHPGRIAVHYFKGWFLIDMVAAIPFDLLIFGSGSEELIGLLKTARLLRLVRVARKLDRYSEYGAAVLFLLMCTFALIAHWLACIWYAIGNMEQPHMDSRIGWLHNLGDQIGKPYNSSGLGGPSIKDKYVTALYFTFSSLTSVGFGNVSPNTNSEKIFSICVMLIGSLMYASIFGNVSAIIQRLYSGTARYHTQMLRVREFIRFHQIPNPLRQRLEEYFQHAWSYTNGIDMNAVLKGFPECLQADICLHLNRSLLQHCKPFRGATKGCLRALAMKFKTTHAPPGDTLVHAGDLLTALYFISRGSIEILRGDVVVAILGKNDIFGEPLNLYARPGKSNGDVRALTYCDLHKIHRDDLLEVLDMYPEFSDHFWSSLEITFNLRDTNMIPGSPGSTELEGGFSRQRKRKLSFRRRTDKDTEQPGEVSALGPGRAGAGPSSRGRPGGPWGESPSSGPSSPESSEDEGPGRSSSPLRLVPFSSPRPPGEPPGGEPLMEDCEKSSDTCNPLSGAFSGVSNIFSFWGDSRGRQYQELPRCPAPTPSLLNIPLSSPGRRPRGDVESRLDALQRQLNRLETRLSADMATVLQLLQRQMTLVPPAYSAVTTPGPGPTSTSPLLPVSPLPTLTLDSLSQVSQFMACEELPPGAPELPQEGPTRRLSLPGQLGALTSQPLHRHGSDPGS

SMILES	hERG current change (%, negative = inhibition) at 10uM
C=CCn1c(COc2ccc(OC)cc2)nc2ccccc21	-79.8%
CC1CC(C)CN(CCCNC(=O)CN2C(=O)c3cccnc3Oc3ccc(Cl)cc32)C1 (centres unmarked)	-30.7%
Cc1ccc(NC(=O)COC(=O)CSCC(=O)Nc2cc(C)on2)c(C)c1	-17.9%
CC1CCN(CCCNC(=O)c2cc3sccc3n2C)CC1	-57.3%
Oc1c(C(c2cccs2)N2CCN(c3cccc(Cl)c3)CC2)sc2ncnn12 (centres unmarked)	-26.5%
CN(CCCN1CCOCC1)C(=O)c1cc(COc2c(F)cccc2F)on1	2.44%
Brc1ccccc1OCCCN1CCCCCC1.O=C(O)C(=O)O	-72.6%
COC(=O)Cn1cnc2sc(C)c(S(=O)(=O)N3CCN(c4ccccc4OC)CC3)c2c1=O	-5.55%
CCS(=O)(=O)N1CCC(C(=O)NCCCN2CCC(Cc3ccccc3)CC2)CC1	-65.5%
COc1ccc(C(=O)NCC(=O)OCC(=O)c2ccc3c(c2)NC(=O)CO3)cc1	-65.1%
Cc1ccccc1NS(=O)(=O)c1ccc(C(=O)NCCCN2CCOCC2)cc1	9.08%
CCN(CC(=O)NC(C)C)C(=O)c1ccc(S(=O)(=O)N(C)c2ccccc2OC)cc1	-2.53%
C=C(C)CN(CC)Cc1c(C(=O)N(C)CCCC)nc2ccccn12	-20.7%
COc1cccc(NC(=O)CSc2ccc(-c3ccco3)nn2)c1	-48.1%
Cl.OC(COCc1ccccc1)CN1CCN(Cc2ccc3c(c2)OCO3)CC1 (centres unmarked)	-45%
Cc1ccccc1-c1noc(CCC(=O)NCc2ccco2)n1	-2.05%
O=C(NCc1ccccn1)C(=O)NCC1OCCN1S(=O)(=O)c1ccc(F)cc1 (centres unmarked)	11.7%
O=C(Nc1nnc(SCc2ccc(F)cc2)s1)c1cccnc1Cl	2.48%
COc1ccccc1-c1noc(CCC(=O)Nc2cc(C(F)(F)F)ccc2Cl)n1	-3.68%
O=c1[nH]c(/C=C\c2ccc(O)c(O)c2)nc(O)c1[N+](=O)[O-]	16.2%
c1ccc(-c2ncc(CN3CCN(c4ccccn4)CC3)[nH]2)cc1	-14.1%
O=C(CSCc1ccc([N+](=O)[O-])cc1)N/N=C/c1cccnc1	-60.2%
CCN1CCN(c2ccc(NC(=O)c3ccc(C#N)cc3F)cc2Cl)CC1	-72.1%
CC(=O)c1cc(C(=O)NC2CCCc3c2cnn3-c2cc(C)cc(C)c2)[nH]n1 (centres unmarked)	-23%
O=C(O)c1ccc(COc2ccccc2[N+](=O)[O-])o1	14.8%
O=C1NN(c2cccc(Br)c2)C(=O)/C1=C/c1ccc(-c2cc([N+](=O)[O-])ccc2O)o1	-9.65%
CC(C)(C)C(=O)NC(=S)Nc1cc(C(=O)O)ccc1Cl	4.5%

SMILES	hERG current change (%, negative = inhibition) at 10uM
Cn1c(SCCC(=O)O)nnc1-c1ccncc1	1.73%
CCOc1ccc2ncc(S(=O)(=O)c3ccccc3)c(N3CCC4(CC3)OCCO4)c2c1	-42.4%
N#CSc1ccc2oc(C3=NCCN3)cc2c1	0.521%
Cc1ccc2c(c1)N(C(=O)CCC(=O)NCCCN1CCOCC1)CCO2	5.17%
COC(=O)C1=CO[C@@H](C)[C@@H]2CN(CCc3c[nH]c4ccccc34)CC[C@H]12	-57%
CCCCN1Cc2c(nc3cc(-c4ccccc4)[nH]n3c2=O)C1=O	6.51%
COCCn1nnnc1C(c1ccccc1)N1CCN(Cc2ccc3c(c2)OCO3)CC1.Cl (centres unmarked)	-21.6%
Cc1cc(C(=O)NC2CC(C)(C)Cc3c2cnn3-c2ccc(F)cc2)no1 (centres unmarked)	-32.8%
COc1ccc(NC(=O)CSc2nc3ccccc3c(=O)n2Cc2cccs2)c(OC)c1	-6.23%
Cc1cc(C)nc(N(C#N)Cc2ccccc2Cl)n1	4.48%
O=C(Nc1cc(Cl)ccc1N1CCCC1)C1=NN(c2ccccc2)C(=O)CC1	-16.9%
CCOC(=O)c1c(C)n(C)c2c1cc(OC(C)=O)c1ccccc12	19.7%
C/C(=N\NC(=O)c1nc2ccccn2c1C)c1cc2ccccc2o1	-63%
CN(C)Cc1ccccc1Sc1ccccc1Br	-36.5%
Cc1ccccc1Nc1nnc(C)c(=O)[nH]1	-11.3%
CN(C)CCn1c(=O)n(Cc2ccco2)c(=O)c2c3c(sc21)CCCCC3	-50.4%
CCOC(=O)C1CCN(C(=O)Cn2cnc3sc(C)c(S(=O)(=O)N4CCCCC4)c3c2=O)CC1	-35.5%
COc1ccc(C(=O)NC2CCN(C(=S)NCc3ccco3)CC2)cc1	-29.6%
COC(=O)[C@@]1(Cc2ccc(F)cc2)[C@H]2c3cc(C(=O)N(C)C)n(CCc4ccccn4)c3C[C@H]2CN1C(=O)c1ccccc1	-64.8%
CCNC(=S)N(CCc1c(C)[nH]c2ccc(F)cc12)Cc1cccnc1	-26.5%
Cc1cc(C)c2sc(N(CCN(C)C)C(=O)c3ccc4ccccc4c3)nc2c1.Cl	7.53%
C=CCNC(=O)C1CC(=O)N(c2ccc(OCC(=O)Nc3ccc(OC)cc3)cc2)C1 (centres unmarked)	-3.5%
Cc1scc(C(=O)N/N=C/c2ccco2)c1C	2.52%
O=C(CSc1ccc(F)cc1)N1CCC(c2nc3ccccc3s2)CC1	-67.1%
CCSCCOC(=O)C1=C(C)N(C)C(=O)NC1c1ccc2c(c1)OCO2 (centres unmarked)	5.29%
O=C(O)C(Cc1ccc(Cl)cc1)NS(=O)(=O)c1ccc(Cl)cc1 (centres unmarked)	27.1%
